KCNH2 3.1 inh: blocks the human KCNH2 3.1 channel isoform; U2OS KCNH2 3.1, thallium flux FluxOr; stronger effect = lower value; activity change, % (tested at about 1.8 µM); 340,000 compounds, 0.95% hits;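 active means maximum activity change below -70%; inconclusive means maximum activity change from -70% to -50%; inactive means maximum activity change above -50%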;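 further: thallium influx rate constant from kinetic fluorescence after stimulation buffer; on the % scale 0 is the no-effect control and ±100 the full control effect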
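Thallium flux via FluxOr fluorescence (Red40 quencher, 45 min loading) in U2OS cells virally expressing the KCNH2 3.1 isoform (1.77 x 10^8 /mL virus, overnight at 37 C). Rate constants from 2-min kinetic reads post-stimulation, normalised to positive and negative controls.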
S-ASM inh: human S-ASM enzyme inhibition. placental ASM, HMU-PC fluorogenic substrate, 60 min. Potency, µM (titrated, usually from 57.5 µM), for the others: top-dose activity change, negative = inhibition, actives largely listed as inhibitors. 340,000 compounds, 0.006% hits. P17405; further: potency means the concentration at half of the fitted maximal effect
Target sequence (P17405 47-631 limits assumed): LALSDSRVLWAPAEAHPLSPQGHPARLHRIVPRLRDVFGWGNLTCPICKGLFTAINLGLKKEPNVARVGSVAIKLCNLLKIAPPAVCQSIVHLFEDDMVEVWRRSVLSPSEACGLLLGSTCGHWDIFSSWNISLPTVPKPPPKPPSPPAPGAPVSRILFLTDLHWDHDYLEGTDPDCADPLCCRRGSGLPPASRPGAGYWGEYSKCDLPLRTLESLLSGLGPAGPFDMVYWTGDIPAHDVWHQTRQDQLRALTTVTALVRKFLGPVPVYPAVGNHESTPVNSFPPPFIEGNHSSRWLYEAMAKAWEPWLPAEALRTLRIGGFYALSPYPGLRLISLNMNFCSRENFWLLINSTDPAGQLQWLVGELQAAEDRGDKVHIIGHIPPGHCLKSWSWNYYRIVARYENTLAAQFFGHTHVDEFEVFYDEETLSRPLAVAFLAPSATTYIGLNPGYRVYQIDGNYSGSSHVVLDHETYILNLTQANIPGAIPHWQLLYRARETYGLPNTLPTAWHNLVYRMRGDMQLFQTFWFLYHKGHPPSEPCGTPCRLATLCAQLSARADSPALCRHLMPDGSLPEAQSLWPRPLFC
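Human placenta-derived ASM preincubated with compound 10 min at room temperature, then reacted with 9 uM (final) fluorogenic HMU-PC substrate for 60 min at 37 C. Stop solution raises pH to 10; fluorescence read at Ex 386/Em 447 nm.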
uPA surface inh: inhibitors of cell surface uPA generation | cell surface uPA generation assay, qHTS | Potency, µM (highest dose often 38.3 µM), inactives show at the highest dose activity change, negative = inhibition, actives largely listed as inhibitors | 330,000 compounds, 0.31% hits | AID 540303; active means well fitted inhibition curve with a large enough effect; inconclusive means small, poorly fitted or top-dose-only effect; inactive means no such curve, though single readings can be large or run the other way; tested in mouse RAW 264.7 cells; further: potency means the concentration at half of the fitted maximal effect; on the % scale 0 is the no-effect control and ±100 the full control effect; nearly all actives have a fitted effect of over 55% in size
Mm-Cpn inhibitor: blocks the Methanococcus maripaludis chaperonin Mm-Cpn; purified Mm-Cpn ATPase, ADP Transcreener TR-FRET; Potency, µM (titrated, usually from 76.9 µM), inactives show at the top dose activity, negative = inhibition, usual class: inhibitors; 330,000 compounds, 0.031% hits; further: potency means the concentration at half of the fitted maximal effect; on the % scale 0 is the no-effect control and ±100 the full control effect; nearly all actives have a fitted effect of over 80% in size
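25 nM Mm-CPN + cpd, 10 min 37°C; + 10 uM ATP, 30 min 37°C; buffer 30 mM Tris pH 7.4, 100 mM KCl, 5 mM MgCl2, 1 mM DTT; Transcreener ADP HTRF detection 30 min RT.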
KCNH2 WT inh: inhibitors of human wildtype KCNH2 potassium channel | activity change, % at 1.84 µM | 340,000 compounds, 0.37% hits | U2OS, BacMam KCNH2, thallium flux FluxOr; stronger effect = lower value | Q12809;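 active means maximum activity change below -70%; inconclusive means maximum activity change between -70% and -50%; inactive means maximum activity change above -50%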; further: on the % scale 0 is the no-effect control and ±100 the full control effect
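U2OS cells were transduced with wild-type KCNH2 virus (2.03 x 10^8 / mL) for 4 h at room temperature, then cultured overnight at 37 C. Thallium flux was read with FluxOr dye. Rate constants were normalized to DMSO controls.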
p53 reactivation: restores transcriptional activity of mutant p53 | H1299 p53-A138V BP100-luciferase reporter, luminescence, 24 h | Potency, µM (highest dose often 92.2 µM), without a hit: top-dose activity change, positive = activation, actives largely listed as activators | 320,000 compounds, 0.063% hits | AID 504706; further: potency means the concentration at half of the fitted maximal effect; % of control where 0% means no effect; nearly all actives have a fitted effect of over 45% in size
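H1299 (p53-null), stable ts p53-A138V + BP100-Luc; 1000 cells/well, Opti-MEM/10% FBS; cpd 4 pt, 1:5; 24 h, 37 deg C, 5% CO2; detection reagent 10 min RT; luminescence.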
Active calls of the source: *; i = inactive; ? = inconclusive; . = no result shown; [ ] = another dose, or the depositor's remark. Rows were chosen to be rich in hits. Some 1.4% of all compounds tested hit in one or more screens of this group. Unless noted, the call rests on the fitted dose curve; in most records, active means well fitted curve in the direction sought with a large enough effect; inconclusive means small, poorly fitted or top-dose-only effect, or another doubt; inactive means no such curve, though single readings can be large; an effect the other way counts as inactive or inconclusive.

SMILES	KCNH2 3.1 inh	S-ASM inh	uPA surface inh	Mm-Cpn inhibitor	KCNH2 WT inh	p53 reactivation
COc1cccc(/C=C/C(=O)NNC(=O)CCN2CCN(Cc3ccccc3)CC2)c1	-31	-4%	3%	1%	13	4%
CCOC(=O)N1CCC(N2CCCC(C(=O)c3cccc(OC(C)C)c3)C2)CC1 (stereo not given)	-80*	4%	0%	0%	0	-4%
COc1ccc2c(c1)sc(N)[n+]2Cc1cc(C)cc2cccnc12	-77*	-1%	-9%	1%	16	-3%
COc1ccc(-n2c(C)nc3cc(C(=O)NCCN4CCOCC4)ccc32)cc1	3	1%	.	3%	-183*	-3%
Cc1cccc(C)c1NC(=O)Cn1nnnc1N	-91*	-2%	0%	0%	-4	-3%
COc1ccc(OC)c(NC(=O)c2cccc(N3C(=O)C4C5C=CC(C6CC56)C4C3=O)c2)c1 (stereo not given)	-39	-6%	?	0%	-167*	-2%
O=C(CNC(=O)c1ccc(Br)cc1)OC1CCOC1=O (stereo not given)	23	.	.	.	-8	.
Cc1ccc(OCC(=O)N2CCN(c3nnc(-c4ccccc4)c4ccccc34)CC2)cc1	-70*	-8%	.	-4%	-16	-5%
CCCCCCC#Cc1ccc2c(c1)COc1c3ccccc3nn1-2	1	6%	13%	-1%	4	10%
Clc1ccc(Cn2nnc(-c3ccc(N4CCOCC4)cc3)n2)cc1	-73*	2%	18%	0%	-18	1%
CN(Cc1ccccc1)C(=O)c1cccc(NC(=O)Cc2ccc(NC(=O)C3CCCN(C(=O)C4CCC4)C3)cc2)c1 (stereo not given)	-1	0%	11%	.	-7	.
CC(C)CN(C(=O)CSc1nc2ccccc2[nH]1)C1CCS(=O)(=O)C1 (stereo not given)	0	7%	-3%	0%	-11	-1%
O=C(Cn1nnc(-c2ccc(N3CCOCC3)cc2)n1)N1CCOCC1	-1	-3%	4.5µM*	1%	-8	8%
COc1cc(C(=O)NC2CCN(Cc3ccccc3)CC2)cc(Cl)c1OC	-90*	1%	10%	-1%	17	1%
COc1ccc2c(c1)C(=O)CCC2c1ccccc1 (stereo not given)	-120*	4%	-3%	1%	8	-6%
O=C(CCN1CCN(Cc2ccccc2)CC1)Nc1ccc(OCc2ccccc2)cc1	-95*	3%	-11%	0%	-39	?
OC(c1ccccc1)(c1ccccc1)c1nccn1-c1ccccc1	8	5%	0%	.	3	.
N#Cc1ccc2c(c1)C[C@]1(c3ccsc3)OC3=C(C(=O)OC4(CCCCC4)C3)C2O1	.	.	.	-10%[15.4 µM]	.	.
O=C(NCCN1CCN(C(=O)c2ccc(Br)cc2)CC1)c1ccc(Br)cc1	-83*	4%	-3%	-1%	-4	-12%
COc1ccc(S(=O)(=O)N2CCCOC2CNC(=O)C(=O)NCc2ccncc2)cc1 (stereo not given)	2	1%	5%	?	2	5%
COc1ccc(N2CSC3=C(C#N)C(c4ccc(OC)c(OC)c4)CC(=O)N3C2)c(OC)c1 (stereo not given)	3	-1%	-19%	-2%	2	0%
Cc1ccc(NC(=O)C(=O)NCCN2CCN(Cc3ccc([N+](=O)[O-])cc3)CC2)cc1	-108*	-1%	-3%	-2%	-82*	2%
COc1cccc(N(CC(=O)NCC2CCCO2)C(=O)CNS(=O)(=O)c2ccccc2)c1 (stereo not given)	-70*	-3%	3%	1%	-8	1%
Cc1cc(OCCN2CCOCC2)ccc1Cl	1	1%	-4%	1%	-23	.
CC(=O)c1cc(C)ccc1OC(=O)CCN1C(=O)C2C3c4ccccc4C(c4ccccc43)C2C1=O (stereo not given)	-87*	2%	.	0%	-7	5%
SMILES	KCNH2 3.1 inh	S-ASM inh	uPA surface inh	Mm-Cpn inhibitor	KCNH2 WT inh	p53 reactivation
CN(Cc1ccccc1)C(=O)c1ncn(Cc2ccccc2)c1C(=O)N(C)Cc1ccccc1	-72*	-2%	13%	1%	4	3%
O=C(CNC(=O)c1ccc(Br)o1)Nc1cccc(S(=O)(=O)N2CCOCC2)c1	15	1%	2%	-8%	15	5%
COc1cc(/C=C2\SC(=S)N(Nc3ncc(C(F)(F)F)cc3Cl)C2=O)ccc1O	-10	?	0%	-5%	-3	15%
O=c1c2ccccc2[nH]c2ccc(F)cc12	8	i	1%	-4%	-15	0%
CCn1cc(CN2CCC(C(=O)Nc3cccc(-c4cccc(F)c4)c3)CC2)cn1	-46	4%	-5%	2%	30	28%
Cn1nc(-c2ccccc2)c(C(=O)Nc2ccc(Cl)cc2)c1Cl	-4	-5%	3%	1%	-11	-2%
CN(CC1CCCN(CCc2ccc(Cl)cc2)C1)C(=O)c1ccco1 (stereo not given)	-79*	.	3%	.	-37	.
COc1ccc2c(c1)CCc1c(C(=O)Nc3c(C)nn(Cc4ccccc4)c3C)noc1-2	-71*	-11%	4%	0%	-6	1%
Cc1ccc(C(=O)NC2CCCCC2)cc1	0	4%	?	1%	-48	26%
Cc1ccc(OC(C)C(=O)N2CCc3ccccc32)c([N+](=O)[O-])n1 (stereo not given)	8	.	.	.	7	.
O=C(CCCC(=O)N1CCN(c2ccc([N+](=O)[O-])cc2)CC1)c1ccccc1	-95*	-20%	-17%	2%	-88*	-8%
CN(C)c1ccc(-c2noc(-c3ccccc3O)n2)cc1	3	27%	-5%	-2%	3	7.1µM*
C#Cc1ccc(CN2CCN(CCCc3ccccc3)C(CCO)C2)cc1 (stereo not given)	-72*	4%	-1%	-2%	0	.
COc1ccc(-c2ccc(CCC(=O)O)n2-c2ccccc2OC)cc1	-1	26%	2.2µM*	-2%	-4	.
COc1ccc(-c2oc3cc(OC(C)=O)cc(OC(C)=O)c3c(=O)c2OC)cc1	-12	-2%	-5%	.	-3	.
COc1cccc(-c2n[nH]nc2C2=CC(=O)C[C@H](c3ccc(F)cc3)C2)c1	-6	.	.	.	-3	.
Cn1c(SCC(=O)O)nnc1-c1ccc(NC(=O)c2ccc(Cl)c(Cl)c2)cc1	-16	16%	7%	1%	-127*	4%
COC(=O)c1cc2c(n1S(=O)(=O)c1ccc(C)cc1)C(=O)C(=O)c1[nH]cc(C(=O)OCc3ccccc3)c1-2	.	-22%	-9%	.	-21	.
COc1ccc(S(=O)(=O)NCCC(=O)NCc2ccc(F)cc2)cc1	-80*	4%	.	-1%	45	1%
CS(=O)(=O)N(CC(=O)N1CCCC1)c1cccc(C(F)(F)F)c1	-3	.	.	.	4	.

Compound activity deposited in PubChem by National Center for Advancing Translational Sciences (NCATS).
